# Screens: PubChem, National Center for Advancing Translational Sciences (NCATS)
# In the library only some 8% were active in any assay of this set; here they are far more common.
# KB-V1 cytotox – kills drug-selected multidrug resistant KB-V1 cells | KB-V1 MDR cells viability, CellTiter-Glo, 72 h | Potency, µM (top dose mostly 46.1 µM), actives largely listed as cytotoxic | 400,000 compounds, 3.4% hits | AID 1347076; note: % is set by controls: 0 for no effect and ±100 for the full control effect; nearly all actives have a fitted effect of over 60% in size
#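 KB-V1, DMEM (no phenol red) + 10% FBS; cpd pin-transferred, titration series; 72 h, 37 degrees C; CellTiter-Glo, luminescence. Data normalized, curve-fit.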
# HT1080-NT tox – kills 2HG-producing HT-1080-NT fibrosarcoma cells; 360,000 compounds, 1.6% hits; Potency, µM (top dose mostly 46.1 µM), inactives show at the highest dose activity, negative = less viability, most hits filed as cytotoxic; AID 686970; HT-1080-NT fibrosarcoma viability, CellTiter-Glo ATP luminescence, 48 h;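 note: NT is the 2HG producing partner of a matched IDH1 knockdown line; 0% = DMSO-treated cells and -100% = media-only wells without cells; nearly all actives have a fitted effect of over 55% in size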
#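 Read-out is CellTiter-Glo luminescence after 10 minutes at room temperature, following 48 hours' compound treatment of HT-1080-NT cells (750 cells/well, RPMI, 5% FBS, 37 degrees C).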
# SW480 rerep – DNA re-replication induction in SW480 cells; SW480 DNA re-replication, Hoechst DNA content imaging, 48 h; Potency, µM (series often up to 46.1 µM), without a hit: at the top dose re-replication activation, usual class: activators; 340,000 compounds, 1.8% hits; note: % of control where 0% means no effect; nearly all actives have a fitted effect of over 55% in size
#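 Compounds, transferred as 23 nL by pin tool, were incubated with cells for 48 hr; DNA content per nucleus was then quantified by Hoechst staining and fluorescence plate imaging.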
# MCF10A rereplic – DNA re-replication induction in MCF 10a cells; MCF 10A DNA re-replication, Hoechst nuclear intensity, 48 h; 350,000 compounds, 2.9% hits; AID 624296; Potency, µM (highest dose often 46.1 µM), without a hit: top-dose activity, positive = re-replication, usual class: activators; note: % of control where 0% means no effect; nearly all actives have a fitted effect of over 50% in size
# HT1080 IDH1KD tx – kills HT-1080 cells with IDH1 knockdown | HT-1080 IDH1 knockdown viability, ATP luminescence, 48 h | Potency, µM (series often up to 46.1 µM), for inactives: at the top dose activity, negative = toxicity, most hits filed as cytotoxic | 360,000 compounds, 2% hits | AID 686971;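 note: 0% = DMSO wells and -100% = cell-free medium wells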
#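 Viability of IDH1-knockdown HT-1080 fibrosarcoma cells was assessed by CellTiter-Glo after 48 h at 37 °C with titrated compound; concentration-effect curves were classified by fit quality and response size.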
# KB-3-1 tox – KB-3-1 parental cell cytotoxicity | AID 1347075 | Potency, µM (doses to about 46.1 µM), actives largely listed as cytotoxic | 400,000 compounds, 1.4% hits | KB-3-1 viability, CellTiter-Glo ATP luminescence, 72 h; note: % is set by controls: 0 for no effect and ±100 for the full control effect; nearly all actives have a fitted effect of over 60% in size
#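 72 h, 37 °C compound treatment of KB-3-1 parental cells; CellTiter-Glo added, 10 min, luminescence read. Data corrected against DMSO-only plates and normalized before curve fitting.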
# An asterisk follows results filed as active; i = inactive; ? = inconclusive; . = not tested or not shown; [ ] = another dose, or the depositor's remark. Calls come from the whole dose curve; as a rule, active = well fitted curve in the direction sought with a large enough effect; inconclusive = small, poorly fitted or top-dose-only effect, or another doubt; inactive = no such curve, though single readings can be large; an effect the other way counts as inactive or inconclusive. Potency is the fitted concentration of half-maximal effect.
SMILES,KB-V1 cytotox,HT1080-NT tox,SW480 rerep,MCF10A rereplic,HT1080 IDH1KD tx,KB-3-1 tox
Cc1cccc(NC(=O)Cc2ccc(NC3=NC4CS(=O)(=O)CC4S3)cc2)c1 (configuration not stated),i,16.9%,-14.6%,-0.2%,0.0%,i
O=C(N=Nc1c(O)[nH]c2ccccc12)c1cccc(S(=O)(=O)N2CCCCC2)c1,i,2.9%,-4.4%,0.6%,18.3%,i
CN(C)CCP(=O)(c1ccccc1)c1ccccc1,i,-2.0%,-2.6%,?,8.6%,i
COc1cc(C(=O)O/N=C2/C=C(C)C(=O)C=C2C)cc(OC)c1OC,i,5.6%,-5.1%,4.9%,21.2%,i
Cc1nn(-c2ccc(F)cc2)c(-n2cccc2)c1C(=O)N1CCN(c2ccccc2F)CC1,10.3µM*,.,.,.,.,?
COC(=O)C1(C)COP(=O)(NC23CC4CC(CC(C4)C2)C3)OC1 (configuration not stated),18.4µM*,6.4%,-3.2%,0.2%,15.3%,i
COCCNc1cc(C)nc2cc(-c3ccc(C)cc3)nn12,?,-1.8%,16.4µM*,?,-19.3%,i
Cc1ccc(C)c(NC(=O)COc2cccc3c2CCN(Cc2ccccc2)C3=O)c1,i,1.0%,4.1%,4.3%,-0.9%,i
O=C(Cn1nc(C(=O)O)c2ccccc2c1=O)Nc1nc(-c2ccccc2)cs1,i,-2.3%,-6.8%,9.6%,14.3%,i
COc1cc(-c2c(C#N)c(N)nc3c2CCCC3)ccc1O,i,-2.5%,4.1%,2.7%,-9.0%,i
CC(C)(C)OC(=O)NCc1ccc(NC(=O)c2nc[nH]c2C(=O)NCCNC(=O)c2[nH]cnc2C(=O)Nc2ccc(CNC(=O)OC(C)(C)C)cc2)cc1,i,11.6µM*,?,23.1µM*,13µM*,i
CC(C)CN(CC(C)C)C(=S)Nc1ccc(Cl)cc1,i,-23.8%,10.2%,18.4µM*,?,i
CC(=O)Nc1cc(C(=O)N(C)Cc2ccco2)ccc1Sc1ccc(Cl)cc1,2.91µM*,-2.0%,-34.4%,?,-10.0%,i
Clc1ccc2c(NCCNC3CCCCC3)ccnc2c1,?,14.6µM*,6.51µM*,?,20.6µM*,?
C/C(=N\NC(=O)c1ccccc1NC(=O)c1ccc(Cl)cc1)c1ccncc1,1.3µM*,0.517µM*,3.8%,1.5%,1.3µM*,1.46µM*
Cc1ccnc2nc(C(=O)OCC(=O)N3CCc4ccccc43)nn12,i,?,-14.4%,9.0%,6.6%,i
CCOc1c(Cl)cc(CNc2ccc(N3CCCC3)cc2)cc1OC,i,?,10.3µM*,?,9.2µM*,?
CCCCc1ccc(NC(=O)CSCc2cc(=O)[nH][nH]2)cc1,?,-1.6%,-2.7%,12.6µM*,10.4%,i
COc1ccc2cc(C(C)=O)c(=O)oc2c1,i,4.7%,-0.5%,1.3%,-1.4%,i
CC(=O)/C(C#N)=C1\NC(=O)C(Cc2ccc(F)cc2)S1 (configuration not stated),i,-12.3%,?,6.2%,-15.6%,?
COC(=O)c1cnc(Oc2ccc(NC(=O)NC(=O)c3c(F)cccc3F)cc2)cc1C(F)(F)F,i,5.8%,1.4%,6.1%,0.9%,i
O=C(COC(=O)c1cc(F)cc(F)c1)Nc1cccnc1Cl,i,-9.9%,-0.6%,-0.5%,-2.2%,i
COC(=O)Nc1nc(-c2ccccc2)c(C(=O)c2ccccc2)s1,?,?,0.411µM*,0.231µM*,?,0.164µM*
COc1ccc(Br)c(Cn2c(C)c(C(=O)N(C)Cc3ccc(F)cc3)sc2=O)c1,8.2µM*,1.5%,.,.,?,?
CSc1nsc2nc(=O)c(/C=C3\C(C)=Nc4ccccc43)c(N)n12,i,-0.8%,16.6%,?,-6.0%,i
